JMJD2A Tudor: JMJD2A Tudor domain (human) inhibition | O75164 | AlphaScreen JMJD2A-Tudor / H3K4me3 peptide binding | actives 4.4% (n = 390,000) | Potency, µM (top dose mostly 114 µM), usual class: inhibitors; further: nearly all actives have a fitted effect of over 50% in size
Sfp PPTase inh: blocks B. subtilis Sfp PPTase activity; Q9F4F7; Biochemical Sfp PPTase activity, qHTS; Potency, µM, usual class: inhibitors; actives 3.5% (n = 310,000);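 further: the enzyme is Sfp with the accession as filed and its product quenches rhodamine fluorescence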
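Fluorescence-quenching assay with 15 nM Sfp, 5 uM rhodamine-CoA and 12.5 uM BHQ-2-labelled ybbR peptide in pH 7.6 Hepes/MgCl2 buffer. Enzyme was pre-incubated with compound for 15 min at room temperature. Rate was taken from the 30-min fluorescence change (525/598 nm).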
BAZ2B block: BAZ2B (human) inhibition; AlphaScreen BAZ2B-H3K14Ac peptide displacement; actives 4.4% (n = 360,000); Potency, µM (series often up to 114 µM), actives largely listed as inhibitors; AID 504333; further: nearly all actives have a fitted effect of over 60% in size
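AlphaScreen luminescence quantifies BAZ2B engagement of H3K14Ac peptide; the protein and biotinylated peptide are both at 50 nM final, buffer PBS pH 7.4 with 0.01% Tween-20, all steps at room temperature.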
HP1b chromo inh: inhibitors of HP1-beta chromodomain binding to methylated histone tails; P83916; AlphaScreen HP1-beta / biotin-H3K9me3 peptide binding; Potency, µM (titrated, usually from 114 µM), usual class: inhibitors; actives 0.56% (n = 390,000); further: nearly all actives have a fitted effect of over 70% in size
Target sequence (P83916 whole entry, looked up): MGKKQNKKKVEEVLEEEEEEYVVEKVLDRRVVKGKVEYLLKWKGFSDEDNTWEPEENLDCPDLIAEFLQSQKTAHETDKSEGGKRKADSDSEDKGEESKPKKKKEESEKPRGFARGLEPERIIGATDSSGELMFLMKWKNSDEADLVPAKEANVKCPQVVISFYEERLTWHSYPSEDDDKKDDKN
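AlphaScreen: HP1-beta (50 nM) preformed 30 min with biotin-H3(1-18)K9me3 peptide (50 nM) in PBS pH 7.4, 0.01% Tween-20. Compound added for 30 min at RT, then streptavidin donor/nickel chelate acceptor beads (10 ug/mL) for 30 min.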
G9a inh: blocks human histone lysine methyltransferase G9a | Q96KQ7 | G9a H3K9 monomethylation, AlphaScreen, 2 h | Potency, µM (highest dose often 102 µM), actives largely listed as inhibitors | actives 8.8% (n = 350,000) | AID 504332; further: nearly all actives have a fitted effect of over 75% in size
Target sequence (Q96KQ7 913-1193 limits assumed): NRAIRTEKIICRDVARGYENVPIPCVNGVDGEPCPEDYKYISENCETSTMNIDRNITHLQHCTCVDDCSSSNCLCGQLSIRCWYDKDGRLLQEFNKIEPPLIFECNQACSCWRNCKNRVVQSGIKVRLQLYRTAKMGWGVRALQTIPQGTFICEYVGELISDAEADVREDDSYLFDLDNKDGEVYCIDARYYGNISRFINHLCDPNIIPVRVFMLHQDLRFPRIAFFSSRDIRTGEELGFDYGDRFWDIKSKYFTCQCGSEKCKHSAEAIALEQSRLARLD
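Methyltransferase reactions run at room temperature for 2 h (20 nM enzyme, 500 nM biotin-H3K9 peptide, 20 uM SAM) after a 15 min compound preincubation; product detected by AlphaScreen beads and anti-H3K9me1 antibody.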
Hits are given with their value; . = inactive; ? = inconclusive; / = not tested or not shown; [ ] = remark or other dose. Shown are actives, neighbours in structure and some others; about 12% of the full set was active somewhere. The call rests on the fitted dose curve; in most records, active means well fitted curve in the direction sought with a large enough effect; inconclusive means small, poorly fitted or top-dose-only effect, or another doubt; inactive means no such curve, though single readings can be large; an effect the other way counts as inactive or inconclusive.

SMILES | JMJD2A Tudor | Sfp PPTase inh | BAZ2B block | HP1b chromo inh | G9a inh
CCCc1cc(=O)n2nc(N3CCC(C(=O)NCc4ccco4)CC3)sc2n1 | 25µM | . | . | . | .
CC(C)N=C1NN=C(c2ccc(F)cc2)CS1 | . | 56µM | . | . | ?
O=C(NC(=S)N1CCN(C/C=C/c2ccccc2)CC1)c1c(F)cccc1F | . | . | . | . | ?
CCCCNc1c(-c2ccc(-c3ccc(C(C)=O)cc3)c(OC)c2)nc2cnccn12 | . | / | ? | . | .[12.7 µM]
Cc1cc(C)c(OCCN2CCOCC2)c(Cl)c1 | 28µM | . | ? | ? | 32µM
COc1ccc(N2CCN(C(=O)c3cccc(Br)c3)CC2)c([N+](=O)[O-])c1 | 22.4µM | . | 39.8µM | ? | ?
Cc1ccc(C(=O)Nc2sc(C)c(-c3ccccc3)c2C(N)=O)cc1[N+](=O)[O-] | ? | 45µM | . | . | 40µM
CCC(C)c1ccc(S(=O)(=O)N2CCN(C(C)C(=O)NC3CCCC3)CC2)cc1 (stereo not drawn) | . | / | . | . | .[12.7 µM]
COc1cc(/C=N/NC(=O)CCc2ccccc2)ccc1O | . | . | . | . | .[12.7 µM]
Cc1ccc(S(=O)(=O)NCCC(=O)OCC(=O)NC(=O)c2cccn2C)cc1 | . | . | . | . | ?
CCC(=O)NNc1nc2c(C)cccc2s1 | . | 50µM | / | . | ?
COc1cccc2cc(C(=O)C3=C(O)C(=O)N(CCN4CCOCC4)C3c3ccc(C)o3)oc12 (stereo not drawn) | . | . | ? | . | 32µM
CC(OC(=O)CC1CC2CCC1C2)C(=O)Nc1ccc(C(N)=O)cc1 (stereo not drawn) | . | / | . | . | ?
Fc1ccc(CN2CCC(Cc3ccccc3)CC2)cc1F | 28.2µM | . | ? | . | 10µM
COc1ccccc1NC(=O)Cn1nc(-c2ccc(Cl)cc2)c2ccccc2c1=O | . | ? | . | . | 10µM
COc1ccc(NC(=O)c2noc3c2CCC3)cc1 | 56µM | . | 45µM | ? | ?
O=C(NNc1ccccc1[N+](=O)[O-])NC1CCCCC1 | . | . | . | . | 50.1µM
O=C(CSc1nc(SCC(=O)NCc2ccccc2)n(-c2ccccc2)n1)NCc1ccccc1 | . | . | . | . | 25.1µM
O=[N+]([O-])c1cccc(CNc2ccc3c(c2)CCC3)c1 | 1.4µM | ? | 20µM | 40µM | 13µM
COc1cccc(OCCn2c(-c3ccc(Cl)cc3)nc3ccccc3c2=O)c1 | . | / | . | . | .
Cc1ccnc(Nc2nc3ccccc3o2)n1 | . | 71µM | . | . | ?
NS(=O)(=O)c1ccc(Cc2ncc(C(F)(F)F)cc2Cl)s1 | . | . | . | . | ?
O=C(Cc1ccc(Br)c2ccccc12)N/N=C/c1ccccn1 | ? | . | . | . | .
COc1cc(OC)cc(C(=O)NCC(=O)OC(C)C(=O)NC(C)C2CC3CCC2C3)c1 (stereo not drawn) | . | / | / | . | /
COc1ccc(CCN(C(=O)c2ccco2)C(C(=O)NC2CCCC2)c2ccncc2)cc1OC (stereo not drawn) | . | . | . | . | .
SMILES | JMJD2A Tudor | Sfp PPTase inh | BAZ2B block | HP1b chromo inh | G9a inh
CCOC(=O)c1c(NC(=S)NC)sc2c1CC(C)(C)SC2 | . | 20µM | . | . | ?
CC1(C)CC(NC(=O)c2cc(S(=O)(=O)N3CCCCC3)ccc2Cl)CC(C)(C)N1 | . | . | . | . | .
CCC(=O)Nc1ccc(Nc2ccccc2)cc1 | . | . | . | . | 50µM
Cc1nonc1C1CCCN1Cc1cn[nH]c1-c1ccc2c(c1)OCO2 (stereo not drawn) | . | . | . | . | .
CCN1CCCC1CNC(=O)c1ccc2c(c1)NC(=O)/C(=C\c1ccc(OC)c(OC)c1)S2 (stereo not drawn) | 28µM | . | 25µM | . | .[0.0925 µM]
CC(=O)N1CCSc2ccc(S(=O)(=O)NCCc3cccc(C)c3)cc21 | . | . | . | . | .

High-throughput results from PubChem.
